# The list is not random: actives were taken first. Their share in the collection is about 4.2%.
# TRPV1 agonist: HTS Assay for Compounds that Act as Agonists of the Vanilloid Receptor 1; TRPV1-expressing cells, Fluo-8 calcium influx, agonist mode; activation, % at 8.33 µM; 320,000 tested, 0.19% active; AID 540275, 2011; in the data active = activation above about 80%; inconclusive = between about 30% and that limit; note: 0% is about no effect
#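 TRPV1-expressing cells were cultured overnight at 35.5C and loaded with Fluo-8 calcium dye for 40 to 90 min at room temperature. After a 10 s baseline, compound was added and calcium influx was read kinetically for 3 min (ex 480/em 520 nm).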
# TRPV1 PAM: HTS Assay for Compounds that Act as Potentiators of the Vanilloid Receptor 1; TRPV1-expressing cells, Fluo-8 calcium influx, capsaicin EC20 potentiation; potentiation, % at 8.33 µM; Transient receptor potential cation channel subfamily V member 1 (Homo sapiens), Q8NER1; AID 540277, 2011; 320,000 tested, 0.02% active; in the data active = potentiation above about 80%; inconclusive = between about 30% and that limit; note: 0% is about no effect
#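 TRPV1-expressing cells were cultured overnight at 35.5C and loaded with Fluo-8 calcium dye for 40 to 90 min at room temperature. After a 10 s baseline, compound was added and calcium influx was read kinetically for 3 min (ex 480/em 520 nm).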
# D1 antag: Antagonist of Human D 1 Dopamine Receptor: qHTS | HEK293 TREx D1 cells, calcium flux, dopamine EC80; stronger effect = lower value | activity change, negative = inhibition, % at 10 µM | 360,000 tested, 3.2% active | AID 504652, 2011; in the data active = activity change below about -30%; note: % is set by controls: 0 for no effect and ±100 for the full control effect
#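 Antagonism measured as reduced calcium response to an EC80 dopamine addition following 180 s compound pre-read; cells were inducible HEK293 Trex D1 plated overnight at 30 C, read kinetically at 1 cycle/sec.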
# D1 PAM: Potentiators of Human D1 Dopamine Receptor: qHTS; D(1A) dopamine receptor (Homo sapiens), P21728; HEK293 TREx D1 cells, calcium flux, dopamine EC20 potentiation; potentiation, % at 10 µM; 360,000 tested, 0.036% active; in the data active = potentiation above about 30%; note: 0% is about no effect
# D1 ag: Allosteric Agonists of the Human D1 Dopamine Receptor: qHTS. HEK293 T-REx D1 cells, calcium flux, agonist mode. activation, % at 2 µM. 360,000 tested, 1% active. AID 504660, 2011; in the data active = activation above about 30%; note: 0% is about no effect
#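 Tetracycline-induced HEK293 TREx D1 cells, force-coupled to calcium signalling, were dye-loaded with a no-wash calcium kit. Compound was pin-added after a 10 s baseline. Fluorescence was read kinetically at 1 cycle/s for 180 s, with calcium rises flagged as agonism.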
# Active calls of the source: *; ? = inconclusive; nt = not tested or not shown.
SMILES,TRPV1 agonist,TRPV1 PAM,D1 antag,D1 PAM,D1 ag
O=C(Nc1nnc(SCc2ccccn2)s1)C1CC(=O)N(c2ccccc2)C1 (stereo unspecified),2,10,-78*,-10,2
CCOc1ccc(N/C(=C(/C(Cl)=C(Cl)Cl)[N+](=O)[O-])n2cncn2)cc1,-4,12,13,0,2
Cc1ccc(Nc2nc(N)nc(CN3CCc4ccccc4C3)n2)cc1,-1,10,-37*,-8,1
Cc1cccc(N2CCN(CC(=O)NCc3ccc(Cl)cc3)CC2)c1C,83*,-4,4,-2,2
COC(=O)c1cc(NC(=O)c2nn(C)c3c2COc2ccccc2-3)cc(C(=O)OC)c1,nt,nt,-55*,-2,0
COCCCNCCCCOc1ccc(Br)cc1C,5,0,-35*,-18,37*
O=C(NC1CSCC1OC(=O)c1ccccc1)c1ccccc1 (stereo unspecified),16,-16,-39*,-7,3
O=c1c2nnn(-c3ccccc3)c2ncn1C/C=C/c1ccccc1,-1,4,9,-7,3
COC(=O)CCn1nc(-c2ccc(C)cc2)c2ccccc2c1=O,3,17,-21,-6,1
COc1ccc(OC)c(S(=O)(=O)N(C)CC(=O)Nc2ccccc2OC)c1,11,-5,-82*,-9,2
CN(C)c1nc(Cl)nc(NCCOc2ccccc2)n1,6,0,15,-8,81*
CCCN1CCc2nc(N3CCN(c4ncccn4)CC3)ncc2C1,nt,nt,-13,0,3
Cc1ccc(NS(=O)(=O)c2cc(-c3cnc(C4CC4)o3)ccc2C)cc1Cl,nt,nt,-8,0,-1
CCCCOC(=O)c1cccc(NC(=O)c2cc3ccccc3o2)c1,nt,nt,-4,-3,30*
Cc1ccc(S(=O)(=O)N2CCOCC2)cc1C(=O)Nc1ccncc1,-2,-11,8,-6,0
CS(=O)(=O)Nc1ccc(C2=NN(C(=O)c3ccccc3)C(c3cccs3)C2)cc1 (stereo unspecified),-1,2,-34*,-9,-1
CCOc1ccc(NC(=O)CCc2nc3cccnc3n2Cc2ccc(OC)cc2)cc1,nt,nt,-8,-3,1
O=C(N/N=C/c1sc(=O)[nH]c1-[n+]1ccccc1)c1ccccc1[O-],-1,19,1,1,-1
O=C1c2cccc3c(N4CCCCC4)ccc(c23)C(=O)N1c1ccccn1,?,-8,-27,-6,154*
CCC(=O)OCc1c(C(F)(F)F)nn(C)c1Sc1ccc(F)cc1,14,-7,0,3,9
CCCN1CCN(c2nnc(-n3cccc3C(=O)Nc3cc(Cl)ccc3C)s2)CC1,nt,nt,-1,-2,3
COc1cccc(CNC(=O)c2cccc(NC(=O)C3=C(C)OCCS3)c2)c1,0,-14,-40*,-9,4
CCCc1ccc(Oc2c(-c3ccc(O)c(C)c3O)n[nH]c2C)cc1,5,3,8,-4,35*
O=C(Nc1ccccc1C(F)(F)F)N1CCC2(CC1)Oc1ccccc1C(=O)N2Cc1ccccc1F,nt,nt,-7,0,3
COc1ccc(NC(=O)CSc2nc3sc(C)cc3c(=O)n2C)cc1,1,7,-34*,-4,5
SMILES,TRPV1 agonist,TRPV1 PAM,D1 antag,D1 PAM,D1 ag
COc1ccc(C2(C)NC(=O)N(CC(=O)c3cc(C)n(C4CC4)c3C)C2=O)cc1 (stereo unspecified),2,-13,-9,-3,64*
COc1ccc(S(=O)(=O)N2CCCCC2)cc1NC(=O)CCNC(=O)c1ccccc1Cl,1,-2,-70*,-3,1
COc1cccc(C(=O)NCCc2csc3nc(-c4ccccc4F)nn23)c1OC,nt,nt,5,4,0
CCOc1ccc(NC(=O)C2CCN(S(=O)(=O)c3ccc4c(c3)oc(=O)n4C)CC2)cc1,nt,nt,-11,-3,-1
Cc1cc(C)nc(N2CCC(C(=O)O)CC2)n1,-2,4,-32*,4,0
Cn1cc(Br)c(-c2cccc(NC(=O)CC(C)(C)CC(=O)O)c2)n1,-1,7,12,6,1
Cc1nnc2c3ccccc3nc(Nc3ccccc3C(=O)O)n12,nt,nt,-7,3,0
Cc1ccc(NC(=O)Cn2cc(C(=O)c3ccco3)c3ccccc32)cc1,nt,nt,-30,-6,6
Cc1ccc(C)n1-c1nnc(N2CCC(C(=O)Nc3ccccc3Br)CC2)s1,nt,nt,4,0,-1
CCCNc1c(F)c(F)c2c(C)c3ccccc3nc2c1F,11,-8,4,-6,41*
O=C(O)c1ccc2c(c1)C(=O)N([C@H](Cc1ccc(C(F)(F)F)cc1)C(=O)O)C2=O,nt,nt,-48*,-3,1
Cc1noc(/C=C/c2ccccc2F)c1S(=O)(=O)N1CCC(C(=O)N2CCOc3ccccc32)CC1,nt,nt,-3,0,1
CC1(C)CC(N=c2cc(-c3ccccc3)oc3ccc(Cl)cc23)CC(C)(C)N1,18,2,-69*,-11,67*
O=C1CN(C(=O)c2cccc(Br)c2)C(c2ccccc2)c2cc(Cl)ccc2N1 (stereo unspecified),nt,nt,15,-1,6
CCc1ccc(CNC(=O)C(CC)n2nc(C)c3c(C)n(-c4ccccc4)nc3c2=O)cc1 (stereo unspecified),nt,nt,6,5,2
COc1ccc(CNC(=O)c2ccccc2SC)cc1,0,-6,13,-2,6
CCCC1=C(C(=O)OCC)C(c2ccc(OC)c(C)c2OC)C(C#N)=C(N)O1 (stereo unspecified),?,-10,4,12,56*
C#Cc1nc(Nc2cccc(Cl)c2)nc(NC2CCCC2)n1,nt,nt,-20,0,2
COc1ccc(/C=C2\SC(c3ccc(C)cc3)=NC2=O)cc1OC,7,6,-6,-5,53*
COc1cccc(CNc2nc3c(-c4ccccc4)nnn3c3ccccc23)c1,nt,nt,-23,-5,1
Fc1ccc(-c2ccc(CNCCSc3nnnn3-c3ccccc3)o2)cc1,nt,nt,7,2,34*
CCOC(=O)C1=C(CSc2nc(CC)c(C)cc2C#N)OC(N)=C(C#N)C1c1ccc(OC)cc1 (stereo unspecified),2,-1,4,-1,7
